Source: PubChem (National Center for Advancing Translational Sciences (NCATS))
Giardia FBPA inh = inhibitors of Giardia lamblia fructose-1,6-bisphosphate aldolase | A8B2U2 | purified Giardia FBPA | Potency, µM (titrated, usually from 59.6 µM), actives largely listed as inhibitors | actives 0.71% (n = 290,000) | AID 2451; further: nearly all actives have a fitted effect of over 55% in size
Target sequence (A8B2U2 whole entry, looked up): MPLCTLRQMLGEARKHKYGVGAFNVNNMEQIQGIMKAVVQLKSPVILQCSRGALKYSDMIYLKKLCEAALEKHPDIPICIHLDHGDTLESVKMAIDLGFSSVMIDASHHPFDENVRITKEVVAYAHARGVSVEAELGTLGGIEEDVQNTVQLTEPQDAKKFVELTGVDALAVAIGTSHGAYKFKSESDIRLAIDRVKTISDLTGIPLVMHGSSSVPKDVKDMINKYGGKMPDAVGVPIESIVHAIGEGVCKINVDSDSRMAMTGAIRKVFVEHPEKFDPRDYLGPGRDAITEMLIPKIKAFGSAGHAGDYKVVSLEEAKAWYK
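Giardia FBPA (40 nM reagent) was preincubated 10 min at RT with compound (up to 57.5 uM final), then substrate plus GAPDH/TPI/NAD/arsenate coupling system with diaphorase/resazurin was added; resorufin fluorescence (525/598 nm) was read after 20 min.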
Cruzain inh noDet = blocks cruzain activity in detergent-free assay | P25779 | purified cruzain, Z-FR-AMC fluorescence, no detergent | Potency, µM, actives largely listed as inhibitors | actives 2.3% (n = 200,000); further: nearly all actives have a fitted effect of over 40% in size
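Detergent-free condition (0.00005% Triton X-100) in acetate buffer pH 5.5 with DTT. 1.5 nM enzyme and compound were pre-mixed 15 min, then 2 uM Z-FR-AMC substrate added; reaction progress from fluorescence change between first and third reads (60 s).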
Cruzain inh Det = blocks cruzain activity in presence of Triton detergent | P25779 | purified cruzain, Z-FR-AMC fluorescence, 0.01% Triton | Potency, µM, actives largely listed as inhibitors | actives 0.43% (n = 200,000); further: nearly all actives have a fitted effect of over 40% in size
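Detergent-containing run (0.01% Triton X-100) in acetate buffer pH 5.5 with 5 mM DTT: enzyme at 1.5 nM final, 15 min compound preincubation at room temperature, then 2 uM Z-FR-AMC substrate. Activity taken as 60 s fluorescence increase at 360/450 nm.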
Hits are given with their value; - = inactive; ? = inconclusive; . = no result shown; ! = repeats disagree. The entries come from a sample that favours hits as a whole. The call rests on the fitted dose curve; in most records, active means well fitted curve in the direction sought with a large enough effect; inconclusive means small, poorly fitted or top-dose-only effect, or another doubt; inactive means no such curve, though single readings can be large; an effect the other way counts as inactive or inconclusive.

SMILES | Giardia FBPA inh | Cruzain inh noDet | Cruzain inh Det
Cc1ccc(C(=O)COC(=O)c2cc(-c3ccccc3)nc3ccccc23)cc1C | . | - | -
CC(C)n1c(=O)[nH]c2ccccc21 | - | - | -
CCOc1ccc(NC(=O)N(CCCN2CCOCC2)Cc2cccnc2)cc1 | - | - | -
CCc1ccc(CCC(=O)Nc2sc3c(c2C#N)CCCC3)o1 | - | 25.1µM | -
Cc1ccc(C(=O)c2cnc3cc4c(cc3c2S(=O)(=O)c2ccccc2)OCCO4)cc1 | - | ? | -
COC(=O)CN(C#N)c1nc(OC)nc(N(C)C)n1 | - | 20µM | 28.2µM
CS(=O)(=O)Nc1cccc(-c2nc(NCc3ccccc3)c3ccccc3n2)c1 | - | - | -
Cc1c(C(=O)N(C)C2CCCCC2)sc2nc3ccc(N)cc3n12 | - | - | -
C=CCSc1nnc(NC(=O)COc2ccccc2)s1 | - | . | .
Cc1cccc(Nc2nnc(SCC(=O)NCc3cccs3)s2)c1 | - | . | .
CCOC(=O)c1c(NC(=O)Nc2ccc(F)cc2)sc(C(=O)N(C)C)c1C | . | - | -
C(CCOCC1CO1)COCC1CO1 (stereo not drawn) | . | - | -
COCC(=O)Nc1ccc(OC)c(Cl)c1 | - | . | .
COC(=O)c1c(NC(=O)COC(=O)[C@@H](NS(=O)(=O)c2cccc(Cl)c2)C(C)C)sc2c1CCC2 | - | 16µM | -
C[C@H]1C[C@H]2[C@H]3CCC4=CC(=O)C=C[C@@]4(C)[C@]3(F)[C@H](O)C[C@]2(C)[C@@]1(O)C(=O)COP(=O)(O)O | . | - | -
Cc1ccc(C)c2[nH]c(=O)c(CN(CCN3CCCC3)C(=O)Nc3cccc(Cl)c3)cc12 | ? | 25.1µM | -
Cc1cc(F)ccc1S(=O)(=O)Nc1ncnc2sc3c(c12)CCC3 | - | . | .
COc1ccc(Br)cc1CNC(=O)C1CCN(c2nnc(-n3cccc3CNc3ccc(C)cc3)s2)CC1 | . | 32µM | -
O=c1c(-c2ccc(Cl)cc2)nc2cnc(N3CCNCC3)nc2n1Cc1cccs1 | - | - | -
CS(=O)(=O)c1ccc(Sc2nc3ccccc3s2)c([N+](=O)[O-])c1 | - | - | -
CC(=O)Nc1ccc(S(=O)(=O)NC2=C(N3CCN(C)CC3)C(=O)c3ccccc3C2=O)cc1 | 0.71µM | . | .
CCc1ccc(NC(=O)CSc2ncc(S(=O)(=O)c3cc(C)ccc3C)c(=O)[nH]2)cc1 | . | ? | -
COc1ccc2c(CNCCc3ccccc3)c(C(=O)O)n(Cc3cccc(F)c3)c2c1 | . | - | -
COc1cccc(NC(=O)C2CCN(S(=O)(=O)c3c(C)noc3/C=C/c3cccs3)CC2)c1 | . | 16µM | -
CCCSc1ncc(Cl)c(C(=O)Nc2nc3ccc(C)cc3s2)n1 | . | - | -
SMILES | Giardia FBPA inh | Cruzain inh noDet | Cruzain inh Det
COc1ccc(-c2nn(-c3ccccc3)cc2/C=N/NC(=O)c2cccc(S(=O)(=O)Nc3ccccc3Cl)c2)cc1 | - | 7.94µM | -
CC(=O)c1c(C)[nH]c(C(=O)COC(=O)CCCOc2ccccc2)c1C | - | . | .
Cn1nnc(NC(=O)c2ccccc2)n1 | - | - | -
CC(N)Cc1c[nH]c2ccc(O)cc12 (stereo not drawn) | 4µM | - | -
O=C(c1ccc2c(c1)OCO2)[C@@H]1[C@@H]2C(=O)N(C3CCCCC3)C(=O)[C@@H]2C2c3ccccc3C=CN21 (stereo partly drawn) | ? | 20µM | -
O=C(OCN1C(=O)c2ccccc2C1=O)C1CCCCC1 | - | - | -
COc1ccc(-c2[nH]c(-c3cccc(OC)c3)nc2SCC(=O)Nc2ccc3c(c2)OCO3)cc1 | . | ? | -
CC(=O)C1=NN(c2ccccc2)C2(S1)S/C(=C\c1ccccc1)C(=O)N2c1ccccc1 (stereo not drawn) | - | 10µM | -
CSc1cccc(NC(=O)c2ccc3c(c2)c(C)c(C)n3Cc2ccc(F)cc2)c1 | . | 15.8µM | -
NC(C(=O)N[C@@H]1C(=O)N2C(C(=O)O)=C(Cl)CS[C@H]12)c1ccccc1 (stereo partly drawn) | - | - | -
C/C(CC(=O)Nc1ccc(Cl)cc1Cl)=N\NC(=O)c1ccncc1 | - | . | .
COc1cccc(C2=NS(=O)(=O)N(C)C(C(=O)Nc3cccc(O)c3)=C2)c1 | . | - | -
COc1ccc(S(=O)(=O)Nc2cccc(S(=O)(=O)N3CCCCCC3)c2)cc1 | - | - | -
COc1ccccc1-c1nc(C#N)c(N2CCN(c3cccc(Cl)c3)CC2)o1 | - | ? | 22µM
CCOc1ccc(NC(=S)N2CCN(C/C=C/c3ccccc3)CC2)cc1 | - | . | .
COc1ccc(/C=N/n2cc(-c3ccc(OC)cc3)nc2N)cc1 | - | 31.6µM | -
COc1ccc(C(=O)Nc2ccc(C(=O)OCC(=O)c3ccccc3)cc2)cc1 | - | 6.3µM | -
Cc1nc2cc(-c3ccc(Cl)cc3)nn2c(C)c1CCC(=O)N1CCN(c2ccccc2)CC1 | . | - | -
C[C@@]1(C(NC(=O)Cc2ccccc2)c2ccc(-c3ccccc3)cc2)C[C@H]1C1CCCCC1 (stereo partly drawn) | - | - | -
Nc1c(C(=O)Nc2ccc([As](=O)(O)O)cc2)cnc2nnnn12 | . | - | -
COc1ccc(/C=C/c2nc(C#N)c(N3CCC(C(N)=O)CC3)o2)cc1OC | . | 32µM | ?
